Cell viability activity data for 39 compounds are collected here from the supplement of paper PMC9177965.

Each structure is given as a SMILES string. Where “and” joins values, the source holds several entries; their conditions need not be identical. Equal values may be shown once.

The test system of assay [1] is HT29 RNF43 G659fs (RNF43 659mut, CRISPR-edited). Nature of the assay: cell viability activity relative to DMSO (negative = inhibition); higher = more viable cells (less growth inhibition). Particulars: 5 µM; 96 h. As for the experimental part:
(§1)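 Broad Repurposing Library primary screen at a single dose of 5 uM. HT29 sg-Ctrl and HT29 RNF43 G659fs CRISPR-edited isogenic cells were seeded at 2500 cells/well in 384-well plates in duplicate and treated for 96 h. Viability was read by CellTiter-Glo and reported as % activity relative to DMSO, with MG132 as the positive control (negative = growth inhibition).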

For assay [2], the system named is HT29 sg-Ctrl (RNF43 wildtype). Described as above. Particulars: 5 µM; 96 h. As for the experimental part: as §1

Turning to `Cc1cc(C(=O)NOCCO)c(Nc2ccc(I)cc2F)n(C)c1=O`, the cell viability activity in assay [1] was -83.4%; in assay [2] it was -88.5%.

Take `CCS(=O)(=O)c1cccc(-c2cc(C(=O)NC3CCN(C)CC3)c(C)c3[nH]c4ncc(C)cc4c23)c1`: the figures for the cell viability activity in assay [1] and in assay [2] were -90.1% and -85.9%, respectively.

`COc1c(C)cnc(Cn2cc(C#CCC(C)(C)O)c3c(Cl)nc(N)nc32)c1C`: the results for the cell viability activity in assay [1] and in assay [2] were -42.7% and -88.4%, respectively.

In the case of `Cn1cc(C2=C(c3cn(CCCSC(=N)N)c4ccccc34)C(=O)NC2=O)c2ccccc21`, the cell viability activity in assay [1] is -81.3%; in assay [2], -73.6%.

On to `O=P(O)(O)C(O)(Cn1ccnc1)P(=O)(O)O`, for which the cell viability activity in assay [1] was -39.2%; in assay [2], -25.6%.

For the compound `Nc1nc(Nc2ccc(S(N)(=O)=O)cc2)nn1C(=O)c1c(F)cccc1F`, the values for the cell viability activity in assay [1] and in assay [2] were -23.1% and -26.5%, respectively.

In the case of `CCC1=C[C@@H]2CN(C1)Cc1c([nH]c3ccccc13)[C@@](C(=O)OC)(c1cc3c(cc1OC)N(C)[C@H]1[C@@](O)(C(=O)OC)[C@H](OC(C)=O)[C@]4(CC)C=CCN5CC[C@]31[C@@H]54)C2`, the cell viability activity in assay [1] is -62.4%; in assay [2] it was -40%.

As to `Cc1c(C2CCN(CCc3ccccc3)CC2)noc1-c1ccc(Cl)cc1`, the figures for the cell viability activity in assay [1] and in assay [2] were -38% and -39.7%, respectively.

For the compound `C=C1C(=O)O[C@H]2[C@H]1CC/C(C)=C/CC[C@@]1(C)O[C@@H]21`, the cell viability activity in assay [1] was -28.1%; in assay [2], -6.73%.

Take `O=c1[nH]cc(F)c(=O)[nH]1`: the cell viability activity was -32.3% in assay [1] and -14.8% in assay [2].

Take `CC1NC(=O)C(N)CNC(=O)C(C2CCN=C(N)N2)NC(=O)/C(=C\NC(N)=O)NC(=O)C(CNC(=O)CC(N)CCCN)NC1=O` (stereo not drawn): the cell viability activity in assay [1] is -29.5%; in assay [2] it was 0.515%.

Take `CN1CCN(CCCN2c3ccccc3Sc3ccc(C(F)(F)F)cc32)CC1`: the figures for the cell viability activity in assay [1] and in assay [2] were -34.4% and -18.8%, respectively.

For the compound `CC(C)NC[C@@H](C(=O)N1CCN(c2ncnc3c2[C@H](C)C[C@H]3O)CC1)c1ccc(Cl)cc1`, the results for the cell viability activity in assay [1] and in assay [2] were -53.6% and -35.4%, respectively.

For `CCN(CC)CCNC(=O)c1ccc(NC(C)=O)cc1`, the cell viability activity in assay [1] is -53.2%; in assay [2], -3.92%.

Turning to `CCN(CC)CCCCNc1ncc2cc(-c3c(Cl)cccc3Cl)c(NC(=O)NC(C)(C)C)nc2n1`, the cell viability activity is -49.6% in assay [1] and -33% in assay [2].

For `COc1ccc(NC(=O)c2ccc(-c3ccc(-c4noc(C)n4)cc3C)cc2)cc1N1CCN(C)CC1`, the cell viability activity is -61% in assay [1] and -57.8% in assay [2].

As for `Cc1cccc(-c2[nH]c(C(C)(C)C)nc2-c2ccc3c(c2)OCO3)n1`, the cell viability activity was -79.2% in assay [1] and -50.7% in assay [2].

Consider `C1CCC(C(CC2CCCCN2)C2CCCCC2)CC1` (stereo not drawn), for which the cell viability activity is -92.4% in assay [1] and -89% in assay [2].

As for `CC(C)CCN1c2nc(Nc3cc(F)c(O)c(F)c3)ncc2N(C)C(=O)C1C` (stereo not drawn), the cell viability activity is -29.4% in assay [1] and 4.41% in assay [2].

On to `CCCCCCCCNC(C)C(O)c1ccc(SC(C)C)cc1` (stereo not drawn), for which the values for the cell viability activity in assay [1] and in assay [2] were -87.2% and -12.2%, respectively.

For the compound `CN(C)/N=N/c1[nH]cnc1C(N)=O`, the cell viability activity in assay [1] is -31.5%; in assay [2], -26.5%.

Consider `CC(C)(C)c1[nH]cnc1/C=c1\[nH]c(=O)/c(=C/c2ccccc2)[nH]c1=O`, for which the cell viability activity is -55.7% in assay [1] and -54% in assay [2].

In the case of `CCN1CCC[C@H]1CNC(=O)c1c(OC)ccc(Br)c1OC`, the cell viability activity in assay [1] was -49.5%; in assay [2], -38.6%.

Consider `CS(=O)(=O)N1CCc2c(-c3cnc(N)nc3)nc(N3CCOCC3)nc21`, for which the figures for the cell viability activity in assay [1] and in assay [2] were -53.1% and -25.2%, respectively.

Regarding `CC1(COc2ccc3c(c2)ncn3-c2ccc3cccc(N4CCC(N)CC4)c3n2)COC1`, the cell viability activity in assay [1] was -98.3%; in assay [2] it was -98%.

For `CC[C@@H](C(=O)[C@@H](C)[C@@H](O)[C@H](C)CCc1ccc(C)c(O)c1C(=O)O)[C@H]1O[C@](CC)([C@H]2CC[C@](O)(CC)[C@H](C)O2)C[C@@H]1C`, the cell viability activity in assay [1] was -65.8%; in assay [2] it was -42.9%.

On to `CC(C=CC(=O)NO)=CC(C)C(=O)c1ccc(N(C)C)cc1` (stereo not drawn), for which the cell viability activity in assay [1] is -95.2%; in assay [2], -94.9%.

As to `COc1ccccc1S(=O)(=O)Nc1ccc2c(c1)CN(C)C(=O)N2`, the figures for the cell viability activity in assay [1] and in assay [2] were -56.4% and -63.5%, respectively.

For the compound `COC[C@H](NC(=O)c1cnc(C)s1)C(=O)N[C@@H](COC)C(=O)N[C@@H](Cc1ccccc1)C(=O)[C@@]1(C)CO1`, the results for the cell viability activity in assay [1] and in assay [2] were -95.3% and -93.6%, respectively.

As for `CC[C@@H]1C(=O)N(C)c2cnc(Nc3ccc(C(=O)N[C@H]4CC[C@H](N5CCN(CC6CC6)CC5)CC4)cc3OC)nc2N1C(C)C`, the cell viability activity was -66.4% in assay [1] and -77.9% in assay [2].

Take `CC[C@@H]1C(=O)N(C)c2cnc(Nc3ccc(C(=O)NC4CCN(C)CC4)cc3OC)nc2N1C1CCCC1`: the results for the cell viability activity in assay [1] and in assay [2] were -83.2% and -90.4%, respectively.

In the case of `O=C(NOCCO)c1cc(CN2OCCCC2=O)c(F)c(F)c1Nc1ccc(I)cc1F`, the cell viability activity in assay [1] is -76.5%; in assay [2], -75%.

For the compound `CC(C)Oc1ccc(C(=O)N[C@H](CNC(=O)CN(C)C)Cc2ccc(-c3cn4cccc([C@H](C)O)c4n3)cc2)cc1Cl`, the values for the cell viability activity in assay [1] and in assay [2] were -54.6% and -59.4%, respectively.

Regarding `CC(C)c1cc(C(=O)N2Cc3ccc(CN4CCN(C)CC4)cc3C2)c(O)cc1O`, the cell viability activity is -91.7% in assay [1] and -88.3% in assay [2].

For `O=c1[nH]c(=O)n([C@H]2C[C@H](O)[C@@H](CO)O2)cc1F`, the cell viability activity in assay [1] is -58.1% and -58.2%; in assay [2], -54.2% and -63.2%.

With `O=C(NO)c1cnc(N2CCN(S(=O)(=O)c3ccc4ccccc4c3)CC2)nc1`, the cell viability activity in assay [1] was -64.4%; in assay [2], -48.5%.

`CCCCCCCC/C=C/CCCCCCCC(=O)OC[C@H]1O[C@@H](n2ccc(N)nc2=O)C(F)(F)[C@@H]1O`: the cell viability activity in assay [1] is -42%; in assay [2], -51.8%.

Consider `COc1ccc(S(=O)(=O)Nc2cccnc2Nc2ccc(O)cc2)cc1`, for which the cell viability activity in assay [1] was -63.9%; in assay [2] it was -55.9%.

Turning to `CC(C)CC(=O)Nc1n[nH]c2c1CN(C(=O)C1CCN(C)CC1)C2(C)C`, the figures for the cell viability activity in assay [1] and in assay [2] were -60.4% and -61.4%, respectively.
